Experimental data reported in ChEMBL document CHEMBL3433997, “St. Jude Leishmania screening dataset” (2016).
Where “and” joins values, the source holds several entries; their conditions need not be identical. Equal entries are not always repeated.

Legend:
Type in all cases: functional
[1] = target: Solute carrier family 2, facilitated glucose transporter member 1 (Homo sapiens) (UniProt P11166); assay: ST_JUDE_LEISH: Cytotoxicity at 2uM final concentration against transgenic Leishmania Mexicana promastigotes LmGLUT1 that are glucose transport deficient and complemented with the human glucose transporter GLUT1. Activity is measured by DNA content using SYBR green in vitro
[2] = target: Hexose transporter 1 (Plasmodium falciparum) (UniProt O97467); assay: ST_JUDE_LEISH: Cytotoxicity at 2uM final concentration against transgenic Leishmania Mexicana promastigotes LmPfHT that are glucose transport deficient and complemented with the Plasmodium falciparum hexose transporter. Activity is measured by DNA content using SYBR green in vitro
[3] = target: Glucose transporter (Leishmania mexicana) (UniProt O61059); assay: ST_JUDE_LEISH: Cytotoxicity at 2uM final concentration against transgenic Leishmania Mexicana promastigotes LmGT2 that are glucose transport deficient and complemented with the L. Mexicana glucose transporter 2. Activity is measured by DNA content using SYBR green in vitro

Solute carrier family 2, facilitated glucose transporter member 1 (Homo sapiens), sequence (P11166 whole entry): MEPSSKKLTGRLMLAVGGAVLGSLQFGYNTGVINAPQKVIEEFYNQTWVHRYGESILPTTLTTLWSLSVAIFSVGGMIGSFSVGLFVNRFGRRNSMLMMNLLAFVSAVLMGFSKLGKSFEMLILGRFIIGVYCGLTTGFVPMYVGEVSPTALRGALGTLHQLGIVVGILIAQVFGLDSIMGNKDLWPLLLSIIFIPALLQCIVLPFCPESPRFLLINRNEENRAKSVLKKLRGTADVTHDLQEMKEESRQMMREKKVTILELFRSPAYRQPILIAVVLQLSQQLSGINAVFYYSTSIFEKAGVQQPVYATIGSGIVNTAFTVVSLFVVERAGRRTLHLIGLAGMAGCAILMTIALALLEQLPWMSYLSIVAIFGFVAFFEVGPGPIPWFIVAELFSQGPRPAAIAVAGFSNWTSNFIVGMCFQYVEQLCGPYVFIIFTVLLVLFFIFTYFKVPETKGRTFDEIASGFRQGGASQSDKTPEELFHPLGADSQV

Structure (SMILES)	inhibition [1]	inhibition [2]	inhibition [3]
Cc1c(CCc2cccc(F)c2F)[nH]c2ccccc2c1=O	-0.2%	5.03%	0.83%
COc1cc2ncnc(Nc3ccc4nc(Cc5ccccc5)[nH]c4c3)c2cc1OC	1.2%	1.95%	2.53%
CCCCCCOc1ccc(C(=O)NCCCC2CCN(CCCCCNC(=O)C=Cc3ccc(Cl)c(Cl)c3)CC2)cc1	2.75%	4.46%	3.91%
CCCCCC(C)C(C)c1cc(O)c2c(c1)OC(C)(C)CC2(O)c1ccccn1 (configuration not stated)	1.35%	2.79%	3.05%
N=C(N)NCCN(Cc1ccccc1)c1ccccc1	2.42%	1.13%	2.3%
CCc1c(C)nc(-n2nc(C)cc2NC(=O)C2c3ccccc3Oc3ccccc32)[nH]c1=O	-0.64%	-0.55%	3.35%
O=C(Nc1ccc(-c2ccccc2)cc1)Nc1cccc(OCCN2CCCC2)c1	7.09%	4.18%	4%
CCCCOc1ccc(/C=C/c2ccc(-c3c(C)[nH]c(C)c(Cl)c3=O)s2)cc1	-1.17%	2.35%	-1.25%
COc1ccc(-c2csc3ncnc(Cl)c23)cc1	5.44%	5.72%	4.99%
CN(C)CCOc1ccc(-c2cc(-c3ccc(Cl)c(O)c3)c(-c3ccncc3)o2)cc1	4.55%	-0.72%	4.9%
OC(c1ccccc1)C1CN(CCc2ccccc2)CCC1(O)c1ccccc1 (configuration not stated)	0.73%	-1.7%	-1.32%
O=C(Nc1ccc(N2CCCN(Cc3cccc(F)c3)CC2)cc1)c1ccccc1	0.26%	-0.73%	-0.78%
Cn1cc(C2CCN(CCCCNC(=O)c3sc(-c4ccc(C(F)(F)F)cc4)nc3CO)CC2)c2ccccc21	-3.34%	-1.85%	-0.2%
COc1cccc2cc(C(=O)N[C@@H](CC(C)C)C(=O)N[C@H](C=NN3CCCC3=O)Cc3ccccc3)oc12	2.46%	5.52%	2.7%
CC(C)(C)OC(=O)Cn1cnc2cc(NC(=O)c3cc([N+](=O)[O-])cc([N+](=O)[O-])c3)ccc21	3.13%	4.11%	3.89%
COc1ccc2[nH]ccc(=NN=Cc3ccc(F)cc3)c2c1	2.33%	-0.63%	-0.34%
Cc1ccc(OC2CCN(CCCCC3(C)C(=O)Nc4ccccc43)CC2)cc1 (configuration not stated)	4.24%	15.1%	9.07%
CCCCCCn1ccc2c3c(N)nc(N)nc3ccc21	104%	101%	102%
Cc1[nH]c(C)c(-c2ccc(-c3ccccc3F)nc2)c(=O)c1Cl	1.2%	-2.36%	1.16%
N#CCCN1CCN(Cc2ccc(-c3ccc(-c4nc5cc(F)ccc5[nH]4)s3)cc2)CC1	5.49%	0.84%	4.14%
Oc1cc(-c2cccc(C(F)(F)F)c2)nc(Nc2ccc(Cl)c(Cl)c2)n1	0.75%	0.89%	0.9%
Cc1cc(N(C)C)nc(Nc2ccc(NC(=O)c3ccccc3C)cc2)n1	11.4%	17.1%	5.05%
O=C(Nc1ccc2c(c1)CCCN2S(=O)(=O)c1cccs1)c1cc([N+](=O)[O-])ccc1Cl	5%	8.25%	3.5%
Cc1cccc2nc(-c3cccc(-c4cccc(NC(=O)c5cncn5C)c4)c3)[nH]c12	-0.07%	3.4%	4.6%
CCCCCCCC(=O)N[C@@H](Cc1ccccc1)C(=O)N[C@H](C(=O)O)C(C)C	2.54%	1.23%	2.59%

Structure (SMILES)	inhibition [1]	inhibition [2]	inhibition [3]
COc1ccc(-c2cccc(NC(=O)c3cccc(Cl)c3)c2)cc1CN1CCCC1	7.71%	5.81%	-1.22%
O=C(Nc1ccc(Cl)cc1)Nc1ccc(-c2cccc(-c3nc4cc(F)ccc4[nH]3)c2)cc1	2.83%	4.68%	3.09%
CCNC(=O)Nc1cccc(-c2cccc(-c3nc4cc(C(F)(F)F)ccc4[nH]3)c2)c1	10%	7.8%	7.55%
COc1ccc(NC(=O)/C=C/c2ccc(Cl)c(Cl)c2)cc1N1CCN(C)CC1	9.73%	4.85%	6.48%
CC(C)CNCc1ccc(-c2cccc(CN(C(=O)NCCc3ccccc3)C3CCN(Cc4ccccc4)CC3)c2)cc1	9.24%	11%	8.02%
Cc1ccccc1C1CCN(C2CCC(NC(=O)C3=Cc4ccccc4OC3)CC2)CC1 (configuration not stated)	5.24%	4.94%	4.67%
Cn1cncc1-c1ccc2ncnc(Nc3ccc(OCc4ccccc4)cc3)c2c1	0.55%	1.48%	0.29%
Cc1ccc(-c2nc3cc(C(=O)NC4CCN(Cc5ccccc5)CC4)ccc3[nH]2)cc1	6.09%	2.07%	0.96%
O=C(/C=C/c1ccc(Cl)c(Cl)c1)NCCCCCN1CCCN(C(=S)Nc2ccc(Cl)c(Cl)c2)CC1	-0.53%	-1.2%	0.13%
N#Cc1ccc2c(c1)CCN(CCC1CCC(NC(=O)c3cc4ccc(Br)cc4[nH]3)CC1)C2 (configuration not stated)	1.19%	0.57%	1.16%
O=C(/C=C/c1ccc(-c2nc3ccc(Cl)cc3[nH]2)cc1)NC1CCN(Cc2ccccc2)CC1	1.24%	1.66%	3.7%
O=C(/C=C/c1ccc(Cl)c(Cl)c1)NCCCCCN1CCCC(C(=O)Nc2ccc(Cl)c(Cl)c2)C1 (configuration not stated)	-0.31%	-1.19%	-0.96%
Cc1[nH]c(C)c(-c2ccc(-c3ccc(C(F)F)cc3)nc2)c(=O)c1Cl	2.19%	3.08%	2.57%
O=S(=O)(NC1CCN(c2ccnc3cc(Cl)ccc23)C1)c1cccs1 (configuration not stated)	0.41%	-0.12%	1.61%
c1ccc2c(Nc3ccc(Cc4ccc(Nc5c6ccccc6nc6ccccc56)cc4)cc3)c3ccccc3nc2c1	6.04%	6.65%	2.95%
COc1ccc2nccc([C@@H](O)CN3CCC(NCc4cc5cc(Cl)ccc5[nH]4)CC3)c2c1	12.5%	28.1%	2.75%
CCC(O)(C#Cc1c(C)nc(N)nc1N)CC	2.19%	2.72%	-0.68%
Cc1cc(NC(=O)c2ccco2)ccc1OC1CCN(Cc2ccccc2)CC1	0.52%	4.72%	1.9%
Cc1[nH]c2cc(F)ccc2c(=O)c1Cc1ccc(Cl)cc1.Cc1[nH]c2cccc(F)c2c(=O)c1Cc1ccc(Cl)cc1	23.5% and 29.2%	37.3% and 55.7%	14.3% and 15%
COc1cc2nc(N(C)C)nc(Nc3ccc4c(cnn4Cc4ccccc4)c3)c2cc1OC	-0.58%	-0.17%	2.85%
CCCCCOc1ccc(C(O)C(CN2CCCCC2)c2ccccc2)cc1 (configuration not stated)	5.64%	4.91%	5.39%
CCc1cn(CCCOC)c2ccc(C(=O)N[C@@H](Cc3ccccc3)[C@H](O)CNCc3cccc(C(F)(F)F)c3)cc12	3.43%	2.52%	2.24%
CCN1CCN(c2cc(C)c3cc(NC(=O)c4cc(OC)cc(OC)c4)ccc3n2)CC1	-0.26%	1.03%	2.19%
O=C(Nc1ccc(N2CCN(Cc3c[nH]c4cc(F)ccc34)CC2)cc1)c1ccccc1-c1ccc(C(F)(F)F)cc1	7.38%	4.06%	3.31%
